Experimental data published in ChEMBL document CHEMBL3433997, “St. Jude Leishmania screening dataset” (2016).
Values joined by “and” are separate entries in the source; they are usually repeats but may differ in a detail not shown here. Equal entries are not always repeated.

Experiments:
Format in all cases: functional
[1] = biological target: Solute carrier family 2, facilitated glucose transporter member 1 (Homo sapiens) (UniProt P11166); assay: ST_JUDE_LEISH: Cytotoxicity at 2uM final concentration against transgenic Leishmania Mexicana promastigotes LmGLUT1 that are glucose transport deficient and complemented with the human glucose transporter GLUT1. Activity is measured by DNA content using SYBR green in vitro
Solute carrier family 2, facilitated glucose transporter member 1 (Homo sapiens), sequence (P11166 whole entry): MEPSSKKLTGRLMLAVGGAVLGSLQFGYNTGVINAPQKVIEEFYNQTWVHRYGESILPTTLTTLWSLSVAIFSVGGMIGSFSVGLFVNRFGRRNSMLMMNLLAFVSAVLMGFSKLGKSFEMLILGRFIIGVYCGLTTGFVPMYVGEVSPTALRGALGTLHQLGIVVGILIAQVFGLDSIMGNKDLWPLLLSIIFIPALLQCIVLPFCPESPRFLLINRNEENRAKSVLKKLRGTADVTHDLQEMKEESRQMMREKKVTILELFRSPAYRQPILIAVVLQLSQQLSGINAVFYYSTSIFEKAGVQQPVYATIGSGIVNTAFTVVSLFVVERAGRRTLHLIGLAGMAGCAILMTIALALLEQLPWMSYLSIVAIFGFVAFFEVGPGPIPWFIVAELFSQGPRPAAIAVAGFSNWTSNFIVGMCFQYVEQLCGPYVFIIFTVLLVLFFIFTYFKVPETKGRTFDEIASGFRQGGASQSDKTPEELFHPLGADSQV

[2] = biological target: Hexose transporter 1 (Plasmodium falciparum) (UniProt O97467); assay: ST_JUDE_LEISH: Cytotoxicity at 2uM final concentration against transgenic Leishmania Mexicana promastigotes LmPfHT that are glucose transport deficient and complemented with the Plasmodium falciparum hexose transporter. Activity is measured by DNA content using SYBR green in vitro
[3] = biological target: Glucose transporter (Leishmania mexicana) (UniProt O61059); assay: ST_JUDE_LEISH: Cytotoxicity at 2uM final concentration against transgenic Leishmania Mexicana promastigotes LmGT2 that are glucose transport deficient and complemented with the L. Mexicana glucose transporter 2. Activity is measured by DNA content using SYBR green in vitro

Structure (SMILES)	inhibition [1]	inhibition [2]	inhibition [3]
CN(C)CCCn1cc(C(=O)OC2CC3CCC(C2)N3C)c2cc(-c3ccccc3)ccc21 (centres undefined)	12.9%	6.68%	9.57%
CSc1nccc(-c2ccc(S(=O)(=O)NC3CCC(CN4CCC(c5c[nH]c6ccccc56)CC4)CC3)s2)n1 (centres undefined)	2.14% and 2.23%	0.65% and 1.79%	2.7% and 0.3%
Cc1ccc(-n2nc(C)c3c2NC(=O)CSC3c2ccsc2)cc1 (centres undefined)	9.48%	13.5%	11%
Cc1cc(N)nc2cc(CNCCc3ccccc3Br)ccc12	0.26%	0.02%	-0.67%
CC(Cc1ccc(SC(C)(C)C)cc1)NCC(O)c1cccc(Cl)c1 (centres undefined)	-1.59%	-2.57%	-0.72%
CC(C)CNCc1cccc(-c2cccc(CN(C(=O)NC3CCCCC3)C3CCN(Cc4ccccc4)CC3)c2)c1	8.3%	4.64%	5.98%
FC(F)(F)c1cccc(N2CCC(CN3CCC(c4c[nH]c5ccccc45)CC3)CC2)n1	7.61%	6.91%	7.85%
O=C(CSc1ccc(Cl)cc1)NC1CCC(CN2CCC(c3c[nH]c4ccccc34)CC2)CC1 (centres undefined)	5.29%	1.76%	2.72%
NCc1cccc(-c2cccc(CN(C(=O)Nc3ccccc3)C3CCN(Cc4ccccc4)CC3)c2)c1	7.36%	6.75%	6.25%
COC(=O)c1ccc(CC(C)NCC(O)c2cccc(C(F)(F)F)c2)cc1 (centres undefined)	2.79% and 2.21% and 1.58%	-0.93% and 1.17% and 2.06%	2.89% and 0.72% and 2.04%
CN(c1ccc(NC(=O)CCOc2ccccc2)cc1)C1CCN(Cc2cccc(O)c2)CC1	1.64%	-0.45%	-0.97%
CCCCCSc1cc(O)c(C(CNC)C(C)C)cc1OC (centres undefined)	1.1%	-1.89%	-2.39%
CC1(C)N=C(N)N=C(N)N1c1ccc([N+](=O)[O-])cc1	9.35%	8.47%	7.22%
CC(C)N(C)C(=O)n1cnc(S(=O)(=O)C2CC3CCC2C3)n1 (centres undefined)	2.26%	1.45%	-0.84%
COc1ccc(CN2CCN(CCOC(c3ccccc3)c3ccc(Cl)cc3)CC2)c(O)c1 (centres undefined)	9.85%	10.7%	6.46%
CC[C@H]1CN2CC[C@H]1C[C@H]2C(O)c1cc(OC)nc2ccccc12 (some centres undefined)	-0.41%	0.13%	-0.23%
Cc1[nH]c2ccccc2c1C1=CCN(CCCCC23CCCc4cccc(c42)NC3=O)CC1 (centres undefined)	2.64%	2.98%	2.47%

Structure (SMILES)	inhibition [1]	inhibition [2]	inhibition [3]
CCOC(=O)CCCN1C(=O)CN=C(c2ccccc2)c2cc(Cl)ccc21	-1.02%	0.13%	3.48%
O=C(/C=C/c1ccc(Cl)cc1)NC1CCC(CN2CCC(c3c[nH]c4ccccc34)CC2)CC1 (centres undefined)	0.07% and -1.03%	0.24% and -2.23%	-1.22% and 2.14%
O=C(Nc1cc(C(F)(F)F)cc(C(F)(F)F)c1)c1cc(Cl)ccc1O	7.09%	7.96%	8.03%
COC(=O)c1ccc(CC(C)NCC(O)c2ccc3ccc4ccccc4c3c2)cc1 (centres undefined)	3.1%	1.22%	3.14%
CCc1nc(N)nc(N)c1-c1cccc(Cl)c1	2.71%	2.32%	3.02%
COC(=O)c1ccc(CC(C)NCC(O)c2ccc(F)c(Cl)c2)cc1 (centres undefined)	0.56%	0.78%	2.31%
Cc1cccc(N2CCN(Cc3cc(Cl)ccc3O)CC2)c1C	0.93%	1.18%	3.25%
CCC1=C[C@@H]2CN(C1)Cc1c([nH]c3ccccc13)[C@@](C(=O)OC)(c1cc3c(cc1OC)N(C)[C@H]1[C@@](O)(C(=O)OC)[C@H](O)[C@]4(CC)C=CCN5CC[C@]31[C@@H]54)C2	2.2%	4.15%	2.69%
CN(c1cc(NC(=O)c2ccc(F)cc2)ccn1)C1CCN(Cc2cccc(O)c2)CC1	2.68%	4.98%	6.32%
COc1ccc(CCNCc2ccc3c(C)cc(N)nc3c2)cc1	0.82%	2.73%	2.71%
CC[C@H]1CN2CC[C@H]1C[C@@H]2[C@@H](O)c1ccnc2ccccc12	-0.01%	0.66%	-1.98%
CO/C(=C\C=C\c1cc2cc(Cl)c(Cl)cc2[nH]1)C(=O)N[C@H]1CN2CCC1CC2	0.86%	-0.23%	-0.34%
CC(Cc1ccc(NC(=O)CCCc2ccccc2)cc1)NCCc1cccc(Cl)c1 (centres undefined)	1.2%	0.72%	2.44%
CC[C@H]1CN2CC[C@@H]1C[C@H]2[C@H](O)c1cc(N2CCC(N3CCCCC3)CC2)nc2ccc(OC)cc12	1.26%	4.69%	-0.04%
Cc1c(C)c2c(c(C)c1O)CC[C@@](C)(C(=O)N1CCC(CN3CCC(c4c[nH]c5ccccc45)CC3)CC1)O2	-0.93%	-1.76%	-3.6%
COc1ccc(CC(C)NCC(O)c2cccc(Br)c2)cc1 (centres undefined)	10.3%	8.65%	9.13%
